The values below come from PubChem BioAssay (Tox21).

Experiment [1] can be described thus: qHTS assay to identify small molecule antagonists of the progesterone receptor (PR) signaling pathway - cell viability counter screen (AID 1346798). Note: % is set by controls: 0 for no effect and ±100 for the full control effect; nearly all actives have a fitted effect of over 50% in size. Particulars: PR-UAS-bla HEK293T viability, CellTiter-Glo luminescence, 16 h; series mostly up to 92.4 µM. The procedure, abridged: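 HEK293T PR-UAS-bla, 2% charcoal-stripped FBS; 4 hr pre-plate; cpd + R5020, 16 h 37C; LiveBLAzer read first; then CellTiter-Glo 30 min RT, luminescence.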

Experiment [2] in a line: qHTS assay to identify small molecule agonists of the progesterone receptor (PR) signaling pathway - cell viability counter screen (AID 1346799; calls by dose curve; note: nearly all actives have a fitted effect of over 45% in size; note: potency is the fitted concentration of half-maximal effect). As to conditions: PR-UAS-bla HEK293T viability, CellTiter-Glo luminescence, 16 h; series mostly up to 92.4 µM. The procedure, abridged: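 Luminescence from CellTiter-Glo, added after the beta-lactamase FRET read in the same wells, gave cytotoxicity in PR-UAS-bla HEK293T cells treated with compounds for 16 hr at 37C.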

Experiment [3] in a line: qHTS assay to identify small molecule antagonists of the TGF-beta/Smad signaling pathway - cell viability counter screen (AID 1346824). Note: % is set by controls: 0 for no effect and ±100 for the full control effect; nearly all actives have a fitted effect of over 50% in size. As to conditions: SBE-bla HEK293T viability, CellTiter-Glo luminescence; series mostly up to 76.8 µM. The procedure, abridged: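 Cytotoxicity counter-screen run in the same wells as the beta-lactamase Smad reporter read: CellTiter-Glo luminescence after 30 min at room temperature. HEK 293T SBE-bla cells had 5 hr compound exposure at 37 C with TGF-beta1 (0.25 ng/mL stock).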

A short description of experiment [4]: qHTS assay to identify small molecule agonists of the TGF-beta/Smad signaling pathway - cell viability counter screen (AID 1346829). Note: top concentration of the series differs between compounds; % is set by controls: 0 for no effect and ±100 for the full control effect; nearly all actives have a fitted effect of over 45% in size. Particulars: SBE-bla HEK293T viability, CellTiter-Glo luminescence, 5 h; series mostly up to 76.8 µM. The procedure, abridged:
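Cytotoxicity counter screen: CellTiter-Glo luminescence (30 min, room temperature) measured in the SBE-bla HEK 293T reporter wells after 5 hr compound treatment at 37 C and the 2 hr substrate step.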

Experiment [5] in a line: qHTS assay to identify small molecule agonists of the TGF-beta/Smad signaling pathway (AID 1346859; active = well fitted activation curve with a large enough effect in the signal ratio in the repeat runs, not every such curve was filed as active; the % refers to the signal ratio; note: % is set by controls: 0 for no effect and ±100 for the full control effect). Particulars: SBE-bla HEK293T, TGF-beta/Smad beta-lactamase reporter, 5 h; series mostly up to 76.8 µM. The method in brief:
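SBE-bla HEK 293T, 4,000 cells/well, plated o/n; cpd in DMSO, 5 hr, 37 C/5% CO2; B/G FRET substrate 2 hr RT; ex 405, em 460/530 nm.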

Experiment [6] concerns the target Thyrotropin-releasing hormone receptor (Homo sapiens) (UniProt P34981). The experiment can be described thus: qHTS assay to identify small molecule antagonists of the thyrotropin-releasing hormone receptor (TRHR) signaling pathway (AID 1346877; active = well fitted inhibition curve with a large enough effect in the repeat runs, not every such curve was filed as active; note: % is set by controls: 0 for no effect and ±100 for the full control effect). Particulars: TRHR-HEK293, TRH-induced calcium fluorescence, antagonist mode; series mostly up to 51.3 µM. The procedure, abridged: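 HEK293/TRHR cells, 18 h, 37 °C; Ca2+ dye 2 h; cpd 5 min RT; TRH 1 nM final; fluorescence read 3 min, 1 s intervals; 15 concs, triplicate.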

The target is the same in experiment [7]. The experiment can be described thus: qHTS assay to identify small molecule agonists of the thyrotropin-releasing hormone receptor (TRHR) signaling pathway (AID 1346891; calls by dose curve; note: % is set by controls: 0 for no effect and ±100 for the full control effect). Particulars: TRHR-HEK293 calcium fluorescence, agonist mode; series mostly up to 57.6 µM. The procedure, abridged: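 Intracellular calcium rise, read as fluorescence every second for 3 min, served as the agonist signal in dye-loaded HEK293 cells expressing TRHR; each compound ran at 15 concentrations in triplicate.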

The nature of experiment [8]: Human pregnane X receptor (PXR) small molecule agonists, qHTS cell viability counter screen (AID 1346977). Note: nearly all actives have a fitted effect of over 50% in size. Note: potency is the fitted concentration of half-maximal effect. Particulars: PXR-Luc HepG2 viability, CellTiter-Fluor, 24 h; series mostly up to 92.4 µM. The procedure, abridged:
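PXR-Luc HepG2, 2,000 cells/well, 5% charcoal-stripped FBS; 5hr settle; cpd 24hr, 37C/5% CO2; CellTiter-Fluor at 23hr, read 1hr later (fluorescence).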

The nature of experiment [9]: Caspase-3/7 induction in HepG2 cells by small molecules, qHTS assay (AID 1346978). Note: nearly all actives have a fitted effect of over 15% in size. Note: potency is the fitted concentration of half-maximal effect. As to conditions: HepG2 caspase-3/7 activation, Caspase-Glo luminescence, 17 h; series mostly up to 92.4 µM. The method in brief:
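Caspase-3/7 induction was measured by Caspase-Glo 3/7 luminescence (30 min, room temperature) after a 17 hr compound exposure of wild-type HepG2 cells seeded at 2,000 per well and pre-incubated 5 hr.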

Experiment [10] can be described thus: Caspase-3/7 induction in CHO-K1 cells by small molecules, qHTS cell viability counter screen (AID 1346979). Note: nearly all actives have a fitted effect of over 35% in size. Note: potency is the fitted concentration of half-maximal effect. Particulars: CellTiter-Fluor fluorescence, 17 h; series mostly up to 92.4 µM. The procedure, abridged: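 Cells (CHO-K1, wild type) are plated at 1,500 per well and incubated 5hr. Test compounds in DMSO are then pinned in, followed by 16hr at 37C and 5% CO2. Viability is read by CellTiter-Fluor fluorescence after 1hr.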

Experiment [11] in a line: Caspase-3/7 induction in CHO-K1 cells by small molecules, qHTS assay (AID 1346980). Note: % is set by controls: 0 for no effect and ±100 for the full control effect; nearly all actives have a fitted effect of over 15% in size. Particulars: CHO-K1 caspase-3/7 induction, Caspase-Glo luminescence, 17 h; series mostly up to 92.4 µM. The method in brief: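 Luminescent Caspase-Glo 3/7 read (30min, room temperature) quantified apoptosis induction. Cells were wild-type CHO-K1, treated with compound for 17hr at 37 C and 5% CO2.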

A short description of experiment [12]: Caspase-3/7 induction in HepG2 cells by small molecules, qHTS cell viability counter screen (AID 1346981). Note: nearly all actives have a fitted effect of over 30% in size. Note: potency is the fitted concentration of half-maximal effect. Particulars: CellTiter-Fluor fluorescence, 17 h; series mostly up to 92.4 µM. The method in brief:
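Fluorescence read-out of live-cell protease activity (CellTiter-Fluor) after 1 hr with reagent. This was measured in the same wells as the caspase-3/7 luminescence, on HepG2 cells exposed to DMSO-dissolved compounds for 16 hr at 37 C.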

Experiment [13] concerns the target Nuclear receptor subfamily 1 group I member 2 (Homo sapiens) (UniProt O75469). The experiment can be described thus: Human pregnane X receptor (PXR) small molecule agonists, qHTS assay (AID 1346982). Note: potency is the fitted concentration of half-maximal effect; nearly all actives have a fitted effect of over 35% in size. Particulars: PXR-Luc HepG2, CYP3A4 luciferase reporter, 24 h; series mostly up to 92.4 µM. The procedure, abridged:
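HepG2 PXR-Luc reporter line, 5% charcoal-stripped FBS; 5 hr pre-incubation, compound (DMSO) 24 hr at 37 C/5% CO2; ONE-Glo 30 min RT; luminescence read-out.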

Experiment [14] addresses Nuclear receptor subfamily 1 group I member 2 (Rattus norvegicus) (UniProt Q9R1A7). The experiment can be described thus: Rat pregnane X receptor (rPXR) activation by small molecules, qHTS assay (AID 1346983). Note: % is set by controls: 0 for no effect and ±100 for the full control effect; nearly all actives have a fitted effect of over 20% in size. Particulars: rPXR luciferase reporter cells, One-Glo luminescence, 24 h; stronger effect = higher value. The method in brief: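 Luminescent readout (One-Glo luciferase, 30 min room temperature) followed 24 hr compound treatment at 37 C of rPXR cells plated 2,000 per well and preincubated 5hr; qHTS format with compounds delivered in DMSO.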

Experiment [15] deals with Nuclear receptor subfamily 1 group I member 2 (Homo sapiens) (UniProt O75469). The experiment can be described thus: CYP3A4 induction through human pregnane X receptor (PXR) by small molecules, qHTS assay (AID 1346984). For activation: % is set by controls: 0 for no effect and ±100 for the full control effect. Note: nearly all actives have a fitted effect of over 40% in size. Note: potency is the fitted concentration of half-maximal effect. Particulars: DPX-2 HepG2 PXR, CYP3A4-luciferin luminescence, 24 h; series mostly up to 46.1 µM. The procedure, abridged: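 HepG2-derived DPX-2 line carrying PXR plus a CYP3A4-promoter luciferase reporter; cells plated 5 hr, compound-exposed 24 hr at 37C. CYP3A4 activity probed with 3uM (final) Luciferin-IPA for 3hr, then luciferase read after One-Glo.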
Sequence of Nuclear receptor subfamily 1 group I member 2 (Homo sapiens) (O75469 whole entry, looked up): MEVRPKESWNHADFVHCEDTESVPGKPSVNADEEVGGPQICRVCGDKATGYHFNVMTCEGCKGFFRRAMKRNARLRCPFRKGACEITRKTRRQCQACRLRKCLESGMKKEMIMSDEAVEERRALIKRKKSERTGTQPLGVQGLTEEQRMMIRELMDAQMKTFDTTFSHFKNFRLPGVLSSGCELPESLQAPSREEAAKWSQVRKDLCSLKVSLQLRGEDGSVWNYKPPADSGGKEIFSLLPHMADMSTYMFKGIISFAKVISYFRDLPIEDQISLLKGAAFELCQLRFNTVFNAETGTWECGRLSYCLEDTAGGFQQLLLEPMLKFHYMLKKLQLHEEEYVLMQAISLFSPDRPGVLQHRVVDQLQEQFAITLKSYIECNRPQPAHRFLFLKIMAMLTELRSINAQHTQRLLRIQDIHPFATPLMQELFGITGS

For experiment [16], the target named is Cytochrome P450 2D6 (Homo sapiens) (UniProt P10635). The experiment can be described thus: Cytochrome P450 Family 2 Subfamily D Member 6 (CYP2D6) small molecule antagonists: luciferase reporter qHTS assay (AID 1671196). Note: nearly all actives have a fitted effect of over 50% in size. Note: potency is the fitted concentration of half-maximal effect. As to conditions: P450-Glo CYP2D6 enzyme assay, luciferin luminescence, 1 h; series mostly up to 115 µM. The procedure, abridged: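 Luminogenic proluciferin substrate, CYP2D6 enzyme; 10 min RT preincubation with compound, NADPH regeneration system added, 1 h RT. Stop/detection reagent, 20 min RT, luminescence read (RLU). Signal proportional to CYP activity.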
Sequence of Cytochrome P450 2D6 (Homo sapiens) (P10635 whole entry, looked up): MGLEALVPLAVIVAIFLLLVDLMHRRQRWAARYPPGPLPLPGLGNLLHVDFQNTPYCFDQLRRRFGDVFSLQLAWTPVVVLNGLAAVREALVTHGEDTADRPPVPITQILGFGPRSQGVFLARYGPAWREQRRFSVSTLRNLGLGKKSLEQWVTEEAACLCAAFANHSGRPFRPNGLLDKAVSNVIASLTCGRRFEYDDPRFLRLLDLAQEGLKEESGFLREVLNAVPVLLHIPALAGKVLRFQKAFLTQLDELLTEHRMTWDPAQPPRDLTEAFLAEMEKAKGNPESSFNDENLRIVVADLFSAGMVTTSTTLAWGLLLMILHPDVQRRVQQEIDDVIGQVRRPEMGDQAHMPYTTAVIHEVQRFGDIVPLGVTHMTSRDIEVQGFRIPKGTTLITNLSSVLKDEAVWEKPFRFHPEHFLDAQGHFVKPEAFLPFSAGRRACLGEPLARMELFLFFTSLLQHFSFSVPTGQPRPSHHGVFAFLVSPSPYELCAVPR

Experiment [17] concerns the target Cytochrome P450 2C19 (Homo sapiens) (UniProt P33261). The experiment can be described thus: Cytochrome P450 Family 2 Subfamily C Member 19 (CYP2C19) small molecule antagonists: luciferase reporter qHTS assay (AID 1671197). Note: nearly all actives have a fitted effect of over 65% in size. Note: potency is the fitted concentration of half-maximal effect. Particulars: P450-Glo CYP2C19 enzyme, luciferin luminescence, 1 h; series mostly up to 115 µM. The method in brief:
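Luminescent readout of CYP2C19 activity: luciferin product detected 20 min after adding detection reagent. Before that, compound and enzyme-substrate mix preincubated 10 min at room temperature; NADPH-regenerating system started a 1 h, 37C reaction. Ketoconazole as positive control.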

In experiment [18] the target is Cytochrome P450 2C9 (Homo sapiens) (UniProt P11712). The experiment can be described thus: Cytochrome P450 Family 2 Subfamily C Member 9 (CYP2C9) small molecule antagonists: luciferase reporter qHTS assay (AID 1671198). As to conditions: P450-Glo CYP2C9 enzyme assay, luciferin luminescence; series mostly up to 115 µM. The procedure, abridged: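 Enzyme-substrate mix preincubated with compound 10 min at room temperature; reaction started with NADPH regeneration solution, 1 h 37C. Luminescent luciferin product read after 20 min detection reagent.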
Sequence of Cytochrome P450 2C9 (Homo sapiens) (P11712 whole entry, looked up): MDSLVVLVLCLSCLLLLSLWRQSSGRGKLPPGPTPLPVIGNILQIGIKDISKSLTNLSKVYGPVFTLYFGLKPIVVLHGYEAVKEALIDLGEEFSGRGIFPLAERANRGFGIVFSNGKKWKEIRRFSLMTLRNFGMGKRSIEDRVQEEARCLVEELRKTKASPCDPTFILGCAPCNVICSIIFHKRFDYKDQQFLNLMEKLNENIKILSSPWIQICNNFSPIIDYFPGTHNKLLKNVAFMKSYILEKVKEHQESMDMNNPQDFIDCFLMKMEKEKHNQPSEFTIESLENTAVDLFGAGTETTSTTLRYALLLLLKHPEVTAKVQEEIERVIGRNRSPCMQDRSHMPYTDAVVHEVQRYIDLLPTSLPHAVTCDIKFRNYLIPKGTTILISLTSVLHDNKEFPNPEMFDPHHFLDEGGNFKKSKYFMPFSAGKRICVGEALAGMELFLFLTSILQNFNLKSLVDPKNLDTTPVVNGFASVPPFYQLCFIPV

In experiment [19] the target is Nuclear receptor subfamily 1 group I member 2 (Homo sapiens) (UniProt O75469). The experiment can be described thus: Human pregnane X receptor (PXR) activation by small molecules, qHTS assay (AID 1346985). Note: % is set by controls: 0 for no effect and ±100 for the full control effect; nearly all actives have a fitted effect of over 40% in size. As to conditions: DPX-2 HepG2 CYP3A4-luciferase, 24 h; series mostly up to 38.3 µM. The procedure, abridged:
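DPX-2 cells (HepG2 co-transfected with a PXR response element and a CYP3A4-promoter luciferase construct) were seeded at 2,000 per well, rested 5 hr at 37C, then exposed to DMSO-dissolved compounds for 24 hr. Activation was read as luciferase luminescence.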

Where “and” joins values, the source holds several entries; their conditions need not be identical. Identical values can stand only once. Records with an inconclusive call do not appear. Some compounds were tested as several samples or in several runs, with calls that do not always agree. Calls of active or inactive are those of the source. Unless noted, calls come from the whole dose curve; as a rule, active = well fitted curve in the direction sought with a large enough effect in the repeat runs; inconclusive = weak or mixed curves; inactive = no such curve, though single readings can be large; an effect the other way counts as inactive or inconclusive.

Sequence of Thyrotropin-releasing hormone receptor (Homo sapiens) (P34981 whole entry, looked up): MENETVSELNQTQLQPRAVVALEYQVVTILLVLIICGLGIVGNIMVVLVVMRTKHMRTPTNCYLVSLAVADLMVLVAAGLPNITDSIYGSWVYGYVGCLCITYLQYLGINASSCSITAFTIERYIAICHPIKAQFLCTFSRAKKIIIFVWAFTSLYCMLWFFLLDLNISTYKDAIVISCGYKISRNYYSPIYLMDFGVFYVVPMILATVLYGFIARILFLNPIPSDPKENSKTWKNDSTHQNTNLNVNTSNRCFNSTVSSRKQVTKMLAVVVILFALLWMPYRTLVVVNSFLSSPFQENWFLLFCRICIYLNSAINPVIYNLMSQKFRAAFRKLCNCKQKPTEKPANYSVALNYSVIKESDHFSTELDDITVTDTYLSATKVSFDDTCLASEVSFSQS
Sequence of Cytochrome P450 2C19 (Homo sapiens) (P33261 whole entry, looked up): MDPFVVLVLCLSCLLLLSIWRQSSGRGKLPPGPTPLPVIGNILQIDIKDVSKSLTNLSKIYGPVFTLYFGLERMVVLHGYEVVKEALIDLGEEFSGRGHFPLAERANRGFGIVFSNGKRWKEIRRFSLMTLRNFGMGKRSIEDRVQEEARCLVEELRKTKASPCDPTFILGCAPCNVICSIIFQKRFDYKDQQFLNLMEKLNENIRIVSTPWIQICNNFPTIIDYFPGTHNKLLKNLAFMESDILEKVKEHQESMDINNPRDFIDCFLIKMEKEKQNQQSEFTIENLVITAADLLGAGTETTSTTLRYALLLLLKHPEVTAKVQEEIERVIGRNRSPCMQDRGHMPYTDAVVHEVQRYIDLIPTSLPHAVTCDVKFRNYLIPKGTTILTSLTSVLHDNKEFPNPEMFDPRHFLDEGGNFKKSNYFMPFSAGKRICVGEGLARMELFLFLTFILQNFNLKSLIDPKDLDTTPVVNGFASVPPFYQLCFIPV
Sequence of Nuclear receptor subfamily 1 group I member 2 (Rattus norvegicus) (Q9R1A7 whole entry, looked up): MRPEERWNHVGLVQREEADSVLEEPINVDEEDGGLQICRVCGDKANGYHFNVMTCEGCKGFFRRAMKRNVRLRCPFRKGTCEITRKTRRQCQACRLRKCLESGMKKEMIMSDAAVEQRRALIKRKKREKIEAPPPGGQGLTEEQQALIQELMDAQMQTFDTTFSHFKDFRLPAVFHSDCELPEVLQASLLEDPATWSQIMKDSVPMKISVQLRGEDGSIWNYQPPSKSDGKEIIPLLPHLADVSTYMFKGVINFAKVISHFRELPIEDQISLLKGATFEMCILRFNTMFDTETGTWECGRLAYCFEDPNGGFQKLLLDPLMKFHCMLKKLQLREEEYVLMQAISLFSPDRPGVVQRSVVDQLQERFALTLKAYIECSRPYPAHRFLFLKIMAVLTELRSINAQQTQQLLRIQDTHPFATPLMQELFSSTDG

As for `Cc1ccc(-c2cc(C(F)(F)F)nn2-c2ccc(S(N)(=O)=O)cc2)cc1`, the Potency entry in experiment [1], in experiment [3], in [4], in [6], in [7] and in [11] was “inactive” each time. Further, the Potency in experiment [2] is 76.6 µM (active) and inactive; in [8], 60.9 µM (active) and inactive; in experiment [9], 54.3 µM (active); in [10], 48.4 µM (active) and 61.1 µM (active); in experiment [12], 60.9 µM (active) and 61.1 µM (active) and inactive; in [13], 10.8 µM (active) and 5.45 µM (active) and 13.3 µM (active). In addition, the Potency in experiment [15] is 14.1 µM (active); in [16], 998 nM (active) and 35.6 µM (active) and 15.5 µM (active); in experiment [17] it was 28.1 µM (active) and 50.2 µM (active); in experiment [18], 12.6 µM (active) and 11.2 µM (active) and 8.71 µM (active). For the same compound, the outcome in experiment [5] was inactive. The max activation in [14] is 0.916% (inactive).

Regarding `CCN(CC)CCOc1ccc(/C(=C(\Cl)c2ccccc2)c2ccccc2)cc1`, in experiment [3], the Potency result was “inactive”. Besides, the compound was classed as inactive in experiment [5]. In addition, the Potency in [12] is 55.6 µM (active).

As to `c1ccc2cc3c(ccc4ccccc43)cc2c1`, the Potency entry in [1], in [2], in [4], in [8], in experiment [9] and in experiment [10] was “inactive” each time. The Potency entry in experiment [11] and in experiment [12] was “inactive” each time. For the same compound, the result in experiment [5] was inactive. In addition, the Potency is 27.4 µM (active) and 10.9 µM (active) in experiment [13]; 35.7 µM (active) in [16]; 50.2 µM (active) in experiment [17]; 25.2 µM (active) in experiment [18].

For `O=c1n(CC2CO2)c(=O)n(CC2CO2)c(=O)n1CC1CO1` (stereo unspecified), the Potency entry in [1], in experiment [3], in [4], in experiment [6], in experiment [7] and in experiment [11] was “inactive” in each case. The Potency entry in experiment [15], in experiment [19], in experiment [16] and in experiment [17] was “inactive” each time. The compound was classed as inactive in experiment [5]. Besides, the Potency in experiment [8] was 50.1 µM (active) and 54.5 µM (active); in experiment [9] it was 68.2 µM (active); in experiment [10] it was 60.8 µM (active) and 48.6 µM (active); in experiment [12], 54.2 µM (active) and 48.6 µM (active); in experiment [13] it was 17.1 µM (active) and 13.7 µM (active). For the same compound, the max activation in experiment [14] was -2.73% (inactive).
